Calls of active or inactive are those of the source. Rule for the calls: active = hit-call score of the fitted dose curve at least 0.9, where 1 is the maximum; inactive = score below 0.9.

From PubChem BioAssay (EPA / NIEHS) come the findings set out here.

Holding throughout (conditions): mRNA level, 48 h; actives raise or lower the signal
Read-out in assay [1]: Insulin Like Growth Factor 1 (IGF1), IGF1 (gene 3479)
As to the kind of experiment: LTEA_HepaRG_IGF1: Life Technologies and Expression Analysis (LTEA) Assay for Insulin Like Growth Factor 1 (IGF1) using HepaRG (AID 2283506). A digest of the protocol: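 Differentiated human HepaRG cells were dosed for 48 h in serum-free induction medium with 0.5% DMSO, eight half-log concentrations up to 100 uM, in duplicate. IGF1 mRNA was quantified by qRT-PCR normalized to ACTB, GAPDH, POLR2A; bidirectional fitting versus DMSO.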

Read-out in assay [2]: Intercellular Adhesion Molecule 1 (ICAM1), ICAM1 (gene 3383)
The experiment in a line: LTEA_HepaRG_ICAM1: Life Technologies and Expression Analysis (LTEA) Assay for Intercellular Adhesion Molecule 1 (ICAM1) using HepaRG (AID 2283507). In a few lines:
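Using the human liver line HepaRG, compounds are tested in duplicate over 48 h at concentrations up to 100 uM. Expression is determined by TaqMan qRT-PCR, normalized to endogenous controls, and analysed relative to 0.5% DMSO vehicle.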

Read-out in assay [3]: Insulin-like growth factor-binding protein 1 (IGFBP1), IGFBP1 (gene 3484)
The experiment in a line: LTEA_HepaRG_IGFBP1: Life Technologies and Expression Analysis (LTEA) Assay for Insulin-like growth factor-binding protein 1 (IGFBP1) using HepaRG (AID 2283508). In a few lines: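 HepaRG, 48 h, 8 conc. (max 100 uM, half-log), duplicates, 0.5% DMSO. Readout: TaqMan qRT-PCR, ACTB/GAPDH/POLR2A normalisation. Fit: bidirectional vs DMSO.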

Read-out in assay [4]: Interleukin 6 (IL6), IL6 (gene 3569)
The experiment in a line: LTEA_HepaRG_IL6: Life Technologies and Expression Analysis (LTEA) Assay for Interleukin 6 (IL6) using HepaRG (AID 2283509). A digest of the protocol: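 Differentiated human HepaRG cells, plated 48 h then switched to serum-free induction medium, were exposed in duplicate for 48 h to eight half-log concentrations up to 100 uM in 0.5% DMSO. IL6 mRNA measured by qRT-PCR, normalized to ACTB/GAPDH/POLR2A.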

Read-out in assay [5]: Interleukin 6 Receptor (IL6R), IL6R (gene 3570)
The experiment in a line: LTEA_HepaRG_IL6R: Life Technologies and Expression Analysis (LTEA) Assay for Interleukin 6 Receptor (IL6R) using HepaRG (AID 2283510). A digest of the protocol:
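Differentiated human HepaRG cells, plated 48 h then switched to serum-free induction medium, were dosed in duplicate for 48 h at eight half-log concentrations up to 100 uM in 0.5% DMSO. IL6R mRNA quantified by qRT-PCR, normalized to ACTB/GAPDH/POLR2A; bidirectional fit versus DMSO.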

Read-out in assay [6]: Potassium channel subfamily K member 1 (KCNK1), KCNK1 (gene 3775)
The experiment in a line: LTEA_HepaRG_KCNK1: Life Technologies and Expression Analysis (LTEA) Assay for Potassium channel subfamily K member 1 (KCNK1) using HepaRG (AID 2283511). In a few lines: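 Differentiated human HepaRG cells in serum-free induction medium were exposed in duplicate for 48 h to 8 half-log concentrations up to 100 uM in 0.5% DMSO. KCNK1 mRNA was measured by TaqMan qRT-PCR, normalized to ACTB, GAPDH and POLR2A, and fitted bidirectionally versus DMSO.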

Read-out in assay [7]: Keratin 19 (KRT19), KRT19 (gene 3880)
As to the kind of experiment: LTEA_HepaRG_KRT19: Life Technologies and Expression Analysis (LTEA) Assay for Keratin 19 (KRT19) using HepaRG (AID 2283512). In a few lines: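 Readout is qRT-PCR of KRT19 mRNA, normalized to ACTB, GAPDH and POLR2A, from HepaRG cells treated 48 h with eight-point half-log dilutions topping at 100 uM. Activity in either direction is scored relative to 0.5% DMSO vehicle.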

Read-out in assay [8]: JUN Transcription Factor, JUN (gene 3725)
As to the kind of experiment: LTEA_HepaRG_JUN: Life Technologies and Expression Analysis (LTEA) Assay for JUN Transcription Factor using HepaRG (AID 2283513). In a few lines:
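Differentiated HepaRG cells were exposed to chemicals for 48 h in serum-free induction medium, 8 concentrations from 100 uM in half-log steps, 0.5% DMSO vehicle, in duplicate. JUN mRNA was quantified by TaqMan qRT-PCR, normalized to ACTB, GAPDH, POLR2A.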

Read-out in assay [9]: Lipase C (LIPC), LIPC (gene 3990)
As to the kind of experiment: LTEA_HepaRG_LIPC: Life Technologies and Expression Analysis (LTEA) Assay for Lipase C (LIPC) using HepaRG (AID 2283514). A digest of the protocol:
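Differentiated human HepaRG cells in serum-free induction medium were exposed in duplicate for 48 h to eight concentrations (top 100 uM, half-log steps, 0.5% DMSO). LIPC mRNA was quantified by TaqMan qRT-PCR, normalized to ACTB, GAPDH and POLR2A, with bidirectional fitting versus DMSO.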

Read-out in assay [10]: Lipoprotein lipase (LPL), LPL (gene 4023)
As to the kind of experiment: LTEA_HepaRG_LPL: Life Technologies and Expression Analysis (LTEA) Assay for Lipoprotein lipase (LPL) using HepaRG (AID 2283515). In a few lines:
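Differentiated human HepaRG cells in serum-free induction medium were exposed in duplicate for 48 h to eight half-log concentrations (top 100 uM) in 0.5% DMSO. LPL mRNA was quantified by TaqMan qRT-PCR, normalized to ACTB, GAPDH and POLR2A.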

Read-out in assay [11]: MicroRNA 122 (MIR122), gene 406906
As to the kind of experiment: LTEA_HepaRG_MIR122: Life Technologies and Expression Analysis (LTEA) Assay for MicroRNA 122 (MIR122) using HepaRG (AID 2283516). Note: the transcript read is the microRNA miR-122. A digest of the protocol:
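Differentiated human HepaRG cells were exposed 48 h in serum-free induction medium to eight half-log concentrations (top 100 uM, 0.5% DMSO). Transcript level was measured by TaqMan qRT-PCR, normalized to ACTB, GAPDH and POLR2A, and fitted bidirectionally versus DMSO.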

Read-out in assay [12]: matrix metalloproteinase-10 (MMP10), MMP10 (gene 4319)
As to the kind of experiment: LTEA_HepaRG_MMP10: Life Technologies and Expression Analysis (LTEA) Assay for matrix metalloproteinase-10 (MMP10) using HepaRG (AID 2283517). In a few lines: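 HepaRG, collagen I, ~100,000 cells/well; serum-free induction medium; 48 h exposure, duplicate, 8-pt half-log to 100 uM, 0.5% DMSO. Readout: TaqMan qRT-PCR, normalized to ACTB/GAPDH/POLR2A; bidirectional fit vs DMSO.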

Read-out in assay [13]: MYC, MYC (gene 4609)
As to the kind of experiment: LTEA_HepaRG_MYC: Life Technologies and Expression Analysis (LTEA) Assay for MYC using HepaRG (AID 2283518). A digest of the protocol:
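Expression changes were scored by TaqMan qRT-PCR with ACTB, GAPDH and POLR2A normalization. Cultures in serum-free induction medium received duplicate 8-point concentration series, highest 100 uM, for 48 h; DMSO (0.5%) served as baseline.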

Read-out in assay [14]: matrix metalloproteinase-3 (MMP3), MMP3 (gene 4314)
The experiment in a line: LTEA_HepaRG_MMP3: Life Technologies and Expression Analysis (LTEA) Assay for matrix metalloproteinase-3 (MMP3) using HepaRG (AID 2283519). A digest of the protocol:
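Differentiated human HepaRG cells, plated 48 h on collagen I, were exposed in duplicate for 48 h in serum-free induction medium to eight half-log concentrations up to 100 uM in 0.5% DMSO. MMP3 mRNA was quantified by TaqMan qRT-PCR, normalised to ACTB, GAPDH and POLR2A.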

Read-out in assay [15]: Paternally Expressed 10 (PEG10), PEG10 (gene 23089)
As to the kind of experiment: LTEA_HepaRG_PEG10: Life Technologies and Expression Analysis (LTEA) Assay for Paternally Expressed 10 (PEG10) using HepaRG (AID 2283520). A digest of the protocol:
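Differentiated HepaRG cells, plated 48 h then switched to serum-free induction medium, were exposed in duplicate for 48 h to eight half-log concentrations topping at 100 uM in 0.5% DMSO. PEG10 mRNA was quantified by TaqMan qRT-PCR, normalised to ACTB, GAPDH and POLR2A.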

Read-out in assay [16]: Nuclear factor NF-kappa-B p105 subunit (Homo sapiens) (UniProt P19838)
As to the kind of experiment: LTEA_HepaRG_NFKB1: Life Technologies and Expression Analysis (LTEA) Assay for Nuclear Factor Kappa B Subunit 1 (NFKB1) using HepaRG (AID 2283521).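 Note: TaqMan qRT-PCR transcript normalised to ACTB GAPDH and POLR2A housekeeping genes.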 A digest of the protocol: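 HepaRG, 48 h exposure; 8-pt half-log series from 100 uM in 0.5% DMSO; duplicates. Readout: NFKB1 mRNA by qRT-PCR (Fluidigm arrays), housekeeping-normalized. Gain/loss fit vs DMSO baseline.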

Read-out in assay [17]: Protein phosphatase 2A (PPP2R4), PTPA (gene 5524)
As to the kind of experiment: LTEA_HepaRG_PPP2R4: Life Technologies and Expression Analysis (LTEA) Assay for Protein phosphatase 2A (PPP2R4) using HepaRG (AID 2283522). A digest of the protocol: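 Differentiated HepaRG cells in serum-free induction medium were exposed in duplicate for 48 h to eight concentrations, top 100 uM with half-log dilutions, in 0.5% DMSO. PPP2R4 mRNA was quantified by TaqMan qRT-PCR, normalized to ACTB, GAPDH and POLR2A.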

Read-out in assay [18]: Phosphatase and tensin (PTEN), PTEN (gene 5728)
As to the kind of experiment: LTEA_HepaRG_PTEN: Life Technologies and Expression Analysis (LTEA) Assay for Phosphatase and tensin (PTEN) using HepaRG (AID 2283523). In a few lines: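 Differentiated human HepaRG cells, plated 48 h then switched to serum-free induction medium, were exposed in duplicate for 48 h to eight half-log concentrations up to 100 uM in 0.5% DMSO. PTEN mRNA measured by TaqMan qRT-PCR, normalized to ACTB/GAPDH/POLR2A, bidirectional fit versus DMSO.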

Read-out in assay [19]: solute carrier (SLC22A1), SLC22A1 (gene 6580)
As to the kind of experiment: LTEA_HepaRG_SLC22A1: Life Technologies and Expression Analysis (LTEA) Assay for solute carrier (SLC22A1) using HepaRG (AID 2283524). A digest of the protocol: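 Human HepaRG cells were plated 48 h, switched to serum-free induction medium, then exposed in duplicate for 48 h to 8-point half-log series from 100 uM in 0.5% DMSO. SLC22A1 mRNA measured by qRT-PCR, normalized to ACTB/GAPDH/POLR2A, fitted bidirectionally versus DMSO.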

Read-out in assay [20]: Pyruvate Dehydrogenase Kinase 4 (PDK4), PDK4 (gene 5166)
The experiment in a line: LTEA_HepaRG_PDK4: Life Technologies and Expression Analysis (LTEA) Assay for Pyruvate Dehydrogenase Kinase 4 (PDK4) using HepaRG (AID 2283525). In a few lines:
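Differentiated human HepaRG cells, pre-cultured 48 h, were exposed in duplicate for 48 h in serum-free induction medium to eight half-log concentrations up to 100 uM in 0.5% DMSO. PDK4 mRNA was quantified by qRT-PCR, normalized to ACTB, GAPDH and POLR2A, bidirectional fitting versus DMSO.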

Chain of Nuclear factor NF-kappa-B p105 subunit (Homo sapiens) (P19838 whole entry, looked up): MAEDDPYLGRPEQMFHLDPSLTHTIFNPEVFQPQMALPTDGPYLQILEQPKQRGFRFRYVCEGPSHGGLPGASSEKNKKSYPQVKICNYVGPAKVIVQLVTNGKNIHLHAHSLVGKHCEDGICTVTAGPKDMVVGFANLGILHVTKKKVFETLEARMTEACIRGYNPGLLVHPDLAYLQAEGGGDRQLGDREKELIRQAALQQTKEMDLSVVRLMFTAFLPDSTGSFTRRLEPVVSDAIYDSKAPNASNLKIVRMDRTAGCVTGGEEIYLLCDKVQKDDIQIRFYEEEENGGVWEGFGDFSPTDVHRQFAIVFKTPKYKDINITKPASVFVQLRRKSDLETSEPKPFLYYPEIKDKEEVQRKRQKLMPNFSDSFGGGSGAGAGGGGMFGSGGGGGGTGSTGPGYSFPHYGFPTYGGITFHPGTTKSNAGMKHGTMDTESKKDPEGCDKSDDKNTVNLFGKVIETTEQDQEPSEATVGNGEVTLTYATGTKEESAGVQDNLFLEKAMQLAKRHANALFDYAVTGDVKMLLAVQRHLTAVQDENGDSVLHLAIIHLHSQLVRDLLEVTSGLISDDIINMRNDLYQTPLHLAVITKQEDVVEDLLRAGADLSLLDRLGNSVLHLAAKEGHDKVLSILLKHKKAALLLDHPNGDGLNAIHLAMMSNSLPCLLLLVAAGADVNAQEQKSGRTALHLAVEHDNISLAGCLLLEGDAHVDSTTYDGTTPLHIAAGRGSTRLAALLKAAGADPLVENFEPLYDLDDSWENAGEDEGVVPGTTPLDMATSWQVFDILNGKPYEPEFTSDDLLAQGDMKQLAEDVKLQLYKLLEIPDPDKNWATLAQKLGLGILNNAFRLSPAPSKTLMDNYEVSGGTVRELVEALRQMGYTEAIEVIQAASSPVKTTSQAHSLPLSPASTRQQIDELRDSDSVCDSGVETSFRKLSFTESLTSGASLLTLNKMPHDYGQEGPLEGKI

`CC1=C(/C=C/C(C)=C/C=C/C(C)=C/CO)C(C)(C)CCC1`: the results for the half-maximal activity concentration (AC50) in [1], in assay [14] and in assay [19] were 52.2 µM (active), 23.1 µM (active) and 10.4 µM (active), respectively. Further, the compound was classed as inactive in assay [2], in [3], in assay [4], in assay [5], in [6] and in [7]. The result in [8], in assay [9], in assay [10], in assay [11], in assay [12] and in [13] was inactive. The call in [15], in assay [16], in assay [17], in [18] and in assay [20] was inactive.

With `Oc1ccc2c(c1)OC[C@@H](N1CCC(O)(c3ccc(F)cc3)CC1)[C@H]2O`, the compound was called inactive in [1], in assay [2], in [3], in assay [4], in [5] and in [6]. Also, the compound was called inactive in assay [7], in [8], in assay [9], in [10], in assay [11] and in [12]. Besides, the call in [13], in [14], in [15], in assay [16], in [17] and in [18] was inactive. Besides, the compound was classed as inactive in assay [19] and in [20].

`CCCCCCCCCCC`: the compound was classed as inactive in assay [1], in assay [2], in [3], in assay [4], in assay [5] and in assay [6]. Besides, the compound was called inactive in assay [7], in [8], in assay [9], in assay [10], in assay [11] and in [12]. In addition, the compound was classed as inactive in assay [13], in assay [15], in assay [16], in [17], in assay [18] and in assay [19]. Also, the compound was called inactive in [20].
